Values joined by “and” are separate entries in the source; they are usually repeats but may differ in a detail not shown here. Equal entries are not always repeated. Out of some 5,500 compounds screened, about 2,000 (36%) were called active. Roughly 18% stayed inconclusive and do not appear here. Rule as the data show it: active = normalized growth mostly below about 0.91 (no sharp cut-off); inconclusive = no clear call, values can overlap the other calls; inactive = mostly above about 0.92. The list shows a part of the results.
Assay: chemical genetic growth profiling, strain panel (AID 1159580);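 also: tested at 20 µM; growth read once vehicle control cultures reached saturation at 30 °C; 1 = growth at the plate median or of vehicle wells; lower values mean less growth of the strain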
Conditions: S. cerevisiae deletion strains, growth OD

Measured: normalized growth

CCCCC(=O)N(Cc1ccc(-c2ccccc2-c2nn[nH]n2)cc1)[C@H](C(=O)O)C(C)C
inactive: locus YAL013W, strain DEP1, active compounds read low 0.992 | locus YAL021C, strain ccr4, active compounds read low 0.974 | locus YAL026C, strain drs2, active compounds read low 0.982 | locus YAL030W, strain snc1, active compounds read low 0.993 | locus YBL061C, strain skt5, active compounds read low 0.994 | locus YBR009C, strain hhf1, active compounds read low 0.986 | locus YBR021W, strain FUR4, active compounds read low 0.993 | locus YBR023C, strain chs3, active compounds read low 1 | locus YBR171W, strain sec66, active compounds read low 0.986 | locus YBR229C, strain ROT2, active compounds read low 1 | locus YBR231C, strain swc5, active compounds read low 1.01 | locus YBR279W, strain paf1, active compounds read low 1 | locus YCL011C, strain gbp2, active compounds read low 0.981 | locus YCL016C, strain dcc1, active compounds read low 0.98 | locus YCL029C, strain bik1, active compounds read low 0.962 | locus YCL061C, strain MRC1, active compounds read low 0.971 | locus YCL069W, strain vba3, active compounds read low 0.99 | locus YCR088W, strain abp1, active compounds read low 0.99 | locus YDL005C, strain med2, active compounds read low 1 | locus YDL035C, strain GPR1, active compounds read low 0.987 | locus YDL040C, strain nat1, active compounds read low 0.992 | locus YDL074C, strain BRE1, active compounds read low 1 | locus YDL101C, strain DUN1, active compounds read low 0.988 | locus YDL134C, strain PPH21, active compounds read low 1.01 | locus YDL185W, strain tfp1, active compounds read low 0.932 | locus YDL192W, strain arf1, active compounds read low 0.972 | locus YDR001C, strain nth1, active compounds read low 0.974 | locus YDR069C, strain doa4, active compounds read low 0.993 | locus YDR101C, strain arx1, active compounds read low 0.995 | locus YDR137W, strain rgp1, active compounds read low 0.969 | locus YDR150W, strain NUM1, active compounds read low 0.972 | locus YDR159W, strain sac3, active compounds read low 0.946 | locus YDR162C, strain NBP2, active compounds read low 0.982 | locus YDR195W, strain ref2 1 | locus YDR297W, strain sur2, active compounds read low 0.994 | locus YDR318W, strain mcm21, active compounds read low 0.979 | locus YDR334W, strain swr1, active compounds read low 0.987 | locus YDR335W, strain msn5, active compounds read low 0.994 | locus YDR388W, active compounds read low 0.989 | locus YDR392W, strain spt3, active compounds read low 0.979 | locus YDR502C, strain sam2, active compounds read low 0.98 | locus YEL003W, strain gim4, active compounds read low 0.968 | locus YEL037C, strain rad23, active compounds read low 0.987 | locus YEL061C, strain CIN8 (second series), active compounds read low 0.976 | locus YEL061C, strain CIN8, active compounds read low 0.985 | locus YER015W, strain faa2, active compounds read low 1.01 | locus YER016W, strain bim1, active compounds read low 0.999 | locus YER110C, active compounds read low 0.973 | locus YER111C, strain swi4, active compounds read low 0.986 | locus YER155C, strain BEM2 (second series), active compounds read low 1.03 | locus YER155C, strain BEM2, active compounds read low 0.994 | locus YER167W, strain BCK2, active compounds read low 0.954 | locus YFR010W, strain ubp6, active compounds read low 0.995 | locus YGL078C, strain dbp3, active compounds read low 0.97 | locus YGL086W, strain mad1, active compounds read low 0.971 | locus YGL167C, strain pmr1, active compounds read low 0.999 | locus YGL173C, strain kem1, active compounds read low 1 | locus YGL227W, strain vid30, active compounds read low 0.985 | locus YGL240W, strain doc1, active compounds read low 1.01 | locus YGL248W, strain PDE1, active compounds read low 0.991 | locus YGL253W, strain hxk2, active compounds read low 0.986 | locus YGR078C, strain PAC10, active compounds read low 0.988 | locus YGR135W, strain pre9, active compounds read low 0.982 | locus YGR229C, strain SMI1, active compounds read low 0.969 | locus YGR252W, strain gcn5, active compounds read low 1.1 | locus YHR013C, strain ard1, active compounds read low 1 | locus YHR027C, strain rpn1, active compounds read low 0.994 | locus YHR030C, strain SLT2, active compounds read low 0.984 and 0.959 | locus YHR079C, strain IRE1 (second series), active compounds read low 0.978 | locus YHR079C, strain IRE1, active compounds read low 0.955 | locus YHR094C, strain hxt1, active compounds read low 0.972 | locus YHR129C, strain ARP1, active compounds read low 0.999 | locus YHR142W, strain chs7, active compounds read low 0.96 | locus YHR200W, strain rpn10, active compounds read low 0.974 | locus YIL066C, strain RNR3, active compounds read low 0.991 | locus YIL073C, strain SPO22, active compounds read low 0.887 | locus YIL125W, strain kgd1, active compounds read low 0.954 | locus YIR030C, strain dcg1, active compounds read low 0.991 | locus YJL092W, strain hpr5, active compounds read low 0.986 | locus YJL095W, strain BCK1 (second series), active compounds read low 0.996 | locus YJL095W, strain BCK1, active compounds read low 0.992 and 0.987 | locus YJL115W, strain asf1, active compounds read low 0.971 | locus YJL129C, strain trk1, active compounds read low 1.01 | locus YJL134W, strain LCB3, active compounds read low 0.992 | locus YJL154C, strain vps35, active compounds read low 0.986 | locus YJL164C, strain tpk1, active compounds read low 0.988 | locus YJL166W, strain qcr8, active compounds read low 0.999 | locus YJL168C, strain set2, active compounds read low 0.984 | locus YJL187C, strain SWE1 (second series), active compounds read low 0.983 | locus YJL187C, strain SWE1, active compounds read low 0.99 | locus YJR043C, strain POL32, active compounds read low 0.979
